Shown are actives, neighbours in structure and some others; about 2.3% of the full set was active somewhere.
Rango-impB inh – inhibitors of Rango-importin beta complex formation; Q14974; Rango CFP/YFP FRET sensor + importin beta, 45 min; Potency, µM (titrated, usually from 92.2 µM), without a hit: at the top dose inhibition of complex formation; hit rate 0.031% among 340,000; AID 540263; calls by dose curve;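 note: 0% = DMSO wells and 100% = buffer wells lacking importin beta; nearly all actives have a fitted effect of over 15% in size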
Target sequence (Q14974 whole entry, looked up): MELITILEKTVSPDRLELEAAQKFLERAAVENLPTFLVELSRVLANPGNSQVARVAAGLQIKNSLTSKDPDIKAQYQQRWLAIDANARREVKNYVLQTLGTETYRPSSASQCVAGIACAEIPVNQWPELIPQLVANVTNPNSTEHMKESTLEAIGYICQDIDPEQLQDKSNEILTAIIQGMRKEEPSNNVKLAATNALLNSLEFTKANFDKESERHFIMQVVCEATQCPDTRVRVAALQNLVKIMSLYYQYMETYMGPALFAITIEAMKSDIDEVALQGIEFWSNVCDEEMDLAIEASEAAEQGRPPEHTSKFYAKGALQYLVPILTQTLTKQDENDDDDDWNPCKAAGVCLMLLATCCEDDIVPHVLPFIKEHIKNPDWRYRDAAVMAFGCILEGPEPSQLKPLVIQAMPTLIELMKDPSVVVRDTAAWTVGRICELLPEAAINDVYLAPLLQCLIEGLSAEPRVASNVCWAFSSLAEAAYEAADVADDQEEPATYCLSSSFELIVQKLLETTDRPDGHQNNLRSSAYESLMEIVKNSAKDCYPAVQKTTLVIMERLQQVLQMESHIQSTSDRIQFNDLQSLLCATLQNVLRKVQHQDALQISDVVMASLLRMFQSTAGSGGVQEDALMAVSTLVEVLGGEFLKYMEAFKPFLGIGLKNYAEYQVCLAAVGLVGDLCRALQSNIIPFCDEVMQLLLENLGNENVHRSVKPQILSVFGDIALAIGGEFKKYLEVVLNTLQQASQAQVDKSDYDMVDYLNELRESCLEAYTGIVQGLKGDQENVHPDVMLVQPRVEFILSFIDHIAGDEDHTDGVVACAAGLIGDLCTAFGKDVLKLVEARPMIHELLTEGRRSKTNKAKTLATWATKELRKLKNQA
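FRET biosensor (snurportin 1 IBB flanked by EYFP and cerulean), 50 nM, with compound 5 min, then 0.125 microM importin beta in PBS, 1 mM DTT, 0.02% Tween-20, 0.1% BSA. CFP/YFP ratio read after 45 min at room temperature; pre-read flags interference.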
Nrf2 ARE act – Nrf2 pathway activation | AREc32 ARE-luciferase reporter (MCF7-derived line), luminescence, 24 h | Potency, µM (titrated, usually from 46.1 µM), inactives show top-dose activation, actives largely listed as activators | hit rate 0.31% among 410,000 | AID 624171; note: % of control where 0% means no effect; nearly all actives have a fitted effect of over 65% in size
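Steps: seed AREc32_Fluc cells (1000/well, 5% FBS OPTI-MEM); incubate overnight at 37 deg C; add 23 nL compound; incubate 24 hr; add Steady-Glo; hold 30 min RT; read luminescence.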
Rango release inh – inhibitors of RanGTP-induced Rango-importin beta complex dissociation; O95149+P62826; Biochemical FRET Rango-importin beta, RanGTP-induced dissociation; Potency, µM (series often up to 46.1 µM), without a hit: at the highest dose activity change, negative = inhibition; hit rate 0.071% among 340,000; calls by dose curve; note: % of control where 0% means no effect; nearly all actives have a fitted effect of over 45% in size
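FRET read at 45 min, room temperature: inhibitors block the CFP/YFP signal rise when RanGTP (0.6 uM Ran, 2 mM GTP, 0.2 uM RCC1) frees Rango (0.1 uM) from importin beta (0.25 uM). Pre-read after 5 min compound exposure flags interference.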
Nrf2 block – Nrf2 pathway inhibition. A549 ARE-Fluc reporter, luciferase luminescence, 18-24 h. Potency, µM (top dose mostly 46 µM), for inactives: at the top dose activity change, negative = inhibition, hits mostly inhibitors. hit rate 2.1% among 360,000; note: % is set by controls: 0 for no effect and ±100 for the full control effect; nearly all actives have a fitted effect of over 60% in size
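Two sequential reads on A549 ARE_Fluc cells exposed to compound for 18-24 h: a CellTiter-Fluor fluorescence read for viability, then a luciferase luminescence read for Nrf2/ARE activity.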
A549 viability – counter-screen for Nrf2 inhibitors: cytotoxicity in A549 cells; A549 ARE-Fluc cells, CellTiter-Fluor viability, 18-24 h; Potency, µM (doses to about 46 µM), for the others: at the highest dose activity change, negative = cytotoxicity, actives largely listed as inhibitors; hit rate 0.16% among 390,000; note: % is set by controls: 0 for no effect and ±100 for the full control effect
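A549 ARE-Fluc cells in 5% FBS OPTI-MEM, 5000 cells/well, rested 2 h then exposed to compounds in concentration-response for 18-24 h at 37 °C. Viability by CellTiter-Fluor fluorescence (Ex 405/Em 525) after 30 min; luciferase luminescence (BugLite, 15 min, RT) read afterwards.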
* marks the source's active call; other numbers are inactive results; ? = inconclusive; · = no result given. Unless noted, calls come from the whole dose curve; as a rule, active = well fitted curve in the direction sought with a large enough effect; inconclusive = small, poorly fitted or top-dose-only effect, or another doubt; inactive = no such curve, though single readings can be large; an effect the other way counts as inactive or inconclusive. Potency is the fitted concentration of half-maximal effect.

SMILES | Rango-impB inh | Nrf2 ARE act | Rango release inh | Nrf2 block | A549 viability
CCOC(=O)c1ccc(N2CCN(C(C)=O)CC2)c(NC(=O)c2cccnc2)c1 | 1% | 0% | 8% | 2% | -1%
Cn1c(=O)n(-c2ccc(F)c(Cl)c2)c(=O)c2sc3ccccc3c21 | · | -1% | · | -4% | -1%
Cc1ccccc1-c1noc(N)c1C#N | -1% | 18µM* | -2% | 2% | -3%
COc1ccc(-n2c(SCC(=O)Nc3nnc(C)s3)nc3c([nH]c4ccccc43)c2=O)cc1 | · | 4% | · | · | -19%
CC(C)c1ccc(Nc2cc(C(=O)NCc3cccs3)c3ccccc3n2)cc1 | · | 0% | · | -12% | -1%
CCc1nnc(NC(=O)c2ccc(S(=O)(=O)N(C)Cc3ccccc3)cc2)o1 | 1% | -2% | 1% | 7.3µM* | -25%
Cc1ccc(N(C(=O)CNC(=O)c2ccco2)C(C(=O)NC2CCCCC2)c2ccncc2)c(C)c1 (centres undefined) | 2% | 2% | -8% | -18% | -3%
O=C(Nc1ccc2oc(-c3ccncc3)nc2c1)c1ccc(F)cc1 | -4% | -1% | 0% | ? | 0%
COc1cccc(NC(=O)c2cccc(N3C(=O)C4C5C=CC(C5)C4C3=O)c2)c1 (centres undefined) | -3% | 0% | -1% | 18µM* | ?
CCOC(=O)C1CCN(C(=O)c2oc3ccc(S(=O)(=O)N4CC(C)CC(C)C4)cc3c2C)CC1 (centres undefined) | -2% | 0% | -11% | 18µM* | ?
CC(=O)c1ccc(-c2csc3ncnc(Sc4nnnn4C)c23)cc1 | · | · | · | ? | -2%
CCCC(/C=C/c1ccc(OC(C)=O)cc1)=C1/c2ccccc2C(=O)N1c1ccccc1 | ? | 11µM* | ? | -6% | -13%
O=C(NCCO)c1cccc(Nc2nc(-c3ccccc3)c3cc(Cl)ccc3n2)c1 | ? | 2% | ? | 15µM* | -27%
O=C(Nc1ccc(S(=O)(=O)N2CCCCC2)cc1)c1ccc(F)cc1 | 1% | -1% | -2% | 29µM* | -8%
COc1ccc(C2CC(C(F)(F)F)n3nc(C(=O)NCc4c(C)nn(C)c4C)c(Cl)c3N2)cc1 (centres undefined) | 0% | 4% | 11% | 21µM* | -9%
CCc1ccccc1NC(=O)CCS(=O)(=O)c1ccc2c(c1)CCCN2C(C)=O | 0% | 0% | -6% | 10% | -1%
O=C(CCc1ccncc1)NC1CCCc2c1cnn2-c1ccc(F)cc1F (centres undefined) | 1% | -1% | 14% | 8.2µM* | -10%
O=C(NCc1ccccc1)c1cc(C2COCCN2C(=O)CCc2ccccc2)on1 (centres undefined) | · | -1% | · | · | ·
CO/N=C/c1ccc(N2CCN(C(=O)c3ccc(F)cc3)CC2)c([N+](=O)[O-])c1 | 7% | 0% | 16% | 10µM* | -25%
O=C(NCc1cccs1)c1ccc(CSc2nc3cccnc3n2Cc2ccccc2)cc1 | · | 4% | · | ? | -19%
Clc1ccc(-c2nnc(CSc3nnc(-c4cccs4)n3Cc3ccccc3)o2)cc1 | -3% | 7% | 16% | 21µM* | -11%
O=C(Nc1ccc(Cl)c(Cl)c1)Nc1nnc(CSc2ccccc2)s1 | 3% | 2% | -9% | 7.3µM* | ?
COc1ccc2c(c1)[nH]c1c(N3CCSCC3)ncnc12 | 1% | 2% | 1% | 21µM* | ?
Clc1nnc(N2CCCCC2)c2ccccc12 | -3% | 0% | 8% | 16µM* | 1%
O=C(Nc1ccc(Cl)cc1)c1cc(S(=O)(=O)N2CCOCC2)cs1 | 4% | 2% | 22% | 4.6µM* | ?
SMILES | Rango-impB inh | Nrf2 ARE act | Rango release inh | Nrf2 block | A549 viability
CCOC(=O)c1c(-c2ccc(C)o2)csc1NC(=S)NC(=O)c1cccs1 | -3% | 9% | 17% | -3% | -4%
O=C(COc1ccc2ccc(=O)oc2c1)Nc1ccc(CN2CCOCC2)cc1 | 1% | 0% | 1% | 1% | -1%
COc1ccccc1-c1nnc(NC(=O)Cc2ccccc2)o1 | 3% | 5% | -4% | 9% | 0%
O=C(Nc1nnc(C2CC2)s1)C1Cc2ccccc2CN1C(=O)c1ccco1 (centres undefined) | -2% | 7% | -10% | 4% | -5%
Cc1ccc(NC(=O)C2CCN(c3ncnc4c3nc3n4CCCCC3)CC2)cc1Cl | 0% | 0% | 0% | 13µM* | ?
O=C(NCC(c1ccco1)N1CCCC1)c1cc(S(=O)(=O)N2CCOCC2)ccc1Cl (centres undefined) | 6% | 0% | -10% | 9% | 7%
CC(C)[n+]1ccn(C2=C([O-])c3ccccc3C(=O)/C2=N\S(=O)(=O)c2ccccc2)c1 | 0% | -2% | -9% | 23µM* | -8%
COc1ccccc1CC(=O)Nc1cc(OC)c(NC(=O)c2ccccc2)cc1OC | 1% | 16% | 4% | 15µM* | -17%
CN(C(=O)c1cccc(NC(=O)Cc2ccc(NC(=O)C3CCCN(S(=O)(=O)c4cccc([N+](=O)[O-])c4)C3)cc2)c1)C1CCCCC1 (centres undefined) | 3% | 2% | -22% | -20% | -3%
O=C(NN=Cc1c(O)ccc2ccccc12)c1ccc2c(c1)OCO2 | ? | 0% | ? | 16µM* | ?
CCCCNc1c(-c2ccc(SC3CCCCC3)c(OC)c2)nc2ccc(C)cn12 | ? | 0% | 7.3µM* | ? | ?
COc1ccc(CN2CCN(C(=O)c3ccc(S(=O)(=O)N4CCCCCC4)cc3)CC2)cc1F | -2% | 1% | ? | 9.2µM* | -20%
C/C(=C\C(=O)c1ccncc1)Nc1ccccc1O | -3% | 14µM* | -6% | 16% | -9%
O=C(CSc1nc(-c2ccccc2)c(-c2ccccc2)[nH]1)N1CCN(S(=O)(=O)c2ccccc2)CC1 | 0% | 3% | 0% | 16µM* | -27%
O=C(NCCc1ccccc1)c1ccc(CSc2nc3cccnc3n2Cc2ccccc2)cc1 | · | 1% | · | ? | -14%
O=[N+]([O-])c1ccc(Cl)cc1N/N=C/c1ccncc1 | 1% | 1µM* | 1% | -30% | -5%
CSC1=NC(C)(C)C=C(/C=C/c2ccc(Cl)cc2)N1 | 0% | 5.6µM* | -17% | -2% | -1%
COc1ccc(N2CCN(C(CNC(=O)C(=O)NCc3ccc(F)cc3)c3cccnc3)CC2)cc1 (centres undefined) | · | 0% | · | -23% | ?
Cc1c(Cl)cccc1-n1ncc(C(=O)Nc2ccc(F)cc2F)c1C1CCN(C(=O)OC(C)(C)C)CC1 | · | 1% | · | 26µM* | -11%
FC(F)(F)c1cc(-c2ccco2)nc(NCc2ccco2)n1 | -4% | 10µM* | ? | 6% | -1%
Cc1c(C(=O)N2CCCC2)oc2c1-c1nn(CC(=O)NC(C)c3ccccc3)cc1CC2 (centres undefined) | · | 1% | · | 18µM* | -4%
Cc1ccc(C)c(Cn2cnc3ccccc3c2=O)c1 | · | -1% | · | -7% | -12%
O=C(Nc1ccc(F)cc1C(F)(F)F)C1CCN(c2ncccn2)CC1 | · | 1% | · | 3% | 6%

From PubChem BioAssay
